The source of these data is the supplement of paper PMC11001985.

UniProt Q8TCZ2, sequence (Q8TCZ2 whole entry): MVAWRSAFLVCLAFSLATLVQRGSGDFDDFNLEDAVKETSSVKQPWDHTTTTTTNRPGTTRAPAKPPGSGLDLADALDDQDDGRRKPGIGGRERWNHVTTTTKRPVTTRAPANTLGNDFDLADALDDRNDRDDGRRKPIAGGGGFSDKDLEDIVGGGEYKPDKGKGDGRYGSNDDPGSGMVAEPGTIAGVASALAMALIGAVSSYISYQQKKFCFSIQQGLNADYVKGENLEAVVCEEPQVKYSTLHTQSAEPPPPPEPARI
UniProt P08727, sequence (P08727 whole entry): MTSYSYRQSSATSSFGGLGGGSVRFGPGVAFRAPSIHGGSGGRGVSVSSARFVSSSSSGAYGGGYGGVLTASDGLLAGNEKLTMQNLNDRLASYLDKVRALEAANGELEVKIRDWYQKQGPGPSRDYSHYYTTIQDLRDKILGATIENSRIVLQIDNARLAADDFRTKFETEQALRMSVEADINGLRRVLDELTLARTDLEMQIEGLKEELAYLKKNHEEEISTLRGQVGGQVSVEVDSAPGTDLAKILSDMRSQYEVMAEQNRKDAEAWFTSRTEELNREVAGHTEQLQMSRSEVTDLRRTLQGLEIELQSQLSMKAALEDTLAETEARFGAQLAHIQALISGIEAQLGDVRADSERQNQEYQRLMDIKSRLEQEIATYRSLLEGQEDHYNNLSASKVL
UniProt O75390, sequence (O75390 whole entry): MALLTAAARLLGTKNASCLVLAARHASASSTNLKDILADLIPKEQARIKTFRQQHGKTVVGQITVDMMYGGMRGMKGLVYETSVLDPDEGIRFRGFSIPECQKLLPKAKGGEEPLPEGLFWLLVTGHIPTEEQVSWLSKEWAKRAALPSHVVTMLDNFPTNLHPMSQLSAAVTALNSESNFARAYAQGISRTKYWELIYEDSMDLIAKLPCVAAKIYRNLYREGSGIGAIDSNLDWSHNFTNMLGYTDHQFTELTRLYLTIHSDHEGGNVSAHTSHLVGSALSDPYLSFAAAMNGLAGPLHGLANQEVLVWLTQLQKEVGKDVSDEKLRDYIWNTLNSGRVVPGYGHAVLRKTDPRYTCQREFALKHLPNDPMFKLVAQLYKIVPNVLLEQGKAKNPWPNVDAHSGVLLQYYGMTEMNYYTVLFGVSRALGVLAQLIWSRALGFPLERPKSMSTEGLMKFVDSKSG
UniProt Q12906, sequence (Q12906 whole entry): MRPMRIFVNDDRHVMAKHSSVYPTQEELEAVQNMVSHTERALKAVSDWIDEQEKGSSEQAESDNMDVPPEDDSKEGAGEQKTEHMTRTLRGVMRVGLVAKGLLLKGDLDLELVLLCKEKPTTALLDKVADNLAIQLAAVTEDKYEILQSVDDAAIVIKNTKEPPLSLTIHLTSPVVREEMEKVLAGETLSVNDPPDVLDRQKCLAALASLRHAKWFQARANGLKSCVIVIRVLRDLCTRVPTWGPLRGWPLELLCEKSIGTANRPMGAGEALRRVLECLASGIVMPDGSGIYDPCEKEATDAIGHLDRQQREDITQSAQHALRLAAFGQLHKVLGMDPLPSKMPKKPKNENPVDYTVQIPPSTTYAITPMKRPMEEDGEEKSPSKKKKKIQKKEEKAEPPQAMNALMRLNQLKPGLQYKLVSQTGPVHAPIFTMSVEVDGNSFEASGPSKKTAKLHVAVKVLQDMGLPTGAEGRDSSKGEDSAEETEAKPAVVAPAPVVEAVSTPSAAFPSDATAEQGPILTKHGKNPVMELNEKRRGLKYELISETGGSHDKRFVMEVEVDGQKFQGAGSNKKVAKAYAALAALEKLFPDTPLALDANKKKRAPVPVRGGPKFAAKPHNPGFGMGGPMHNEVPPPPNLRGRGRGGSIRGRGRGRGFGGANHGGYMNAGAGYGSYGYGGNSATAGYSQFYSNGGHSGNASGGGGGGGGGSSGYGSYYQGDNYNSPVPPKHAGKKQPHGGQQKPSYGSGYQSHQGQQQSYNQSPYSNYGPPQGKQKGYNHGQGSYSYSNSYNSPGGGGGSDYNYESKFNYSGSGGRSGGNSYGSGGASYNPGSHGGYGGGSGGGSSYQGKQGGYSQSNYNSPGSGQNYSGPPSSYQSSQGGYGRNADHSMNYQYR
UniProt Q9UJZ1, sequence (Q9UJZ1 whole entry): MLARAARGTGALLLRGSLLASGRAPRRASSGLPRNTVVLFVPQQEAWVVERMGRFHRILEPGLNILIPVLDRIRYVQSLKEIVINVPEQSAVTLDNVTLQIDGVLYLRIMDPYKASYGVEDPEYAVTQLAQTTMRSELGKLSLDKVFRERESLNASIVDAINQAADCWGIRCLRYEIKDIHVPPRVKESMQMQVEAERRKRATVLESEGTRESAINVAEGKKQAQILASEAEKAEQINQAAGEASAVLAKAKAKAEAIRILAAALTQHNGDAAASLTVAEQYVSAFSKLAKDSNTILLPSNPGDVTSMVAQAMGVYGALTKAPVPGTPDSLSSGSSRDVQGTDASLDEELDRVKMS
UniProt P52565, sequence (P52565 whole entry): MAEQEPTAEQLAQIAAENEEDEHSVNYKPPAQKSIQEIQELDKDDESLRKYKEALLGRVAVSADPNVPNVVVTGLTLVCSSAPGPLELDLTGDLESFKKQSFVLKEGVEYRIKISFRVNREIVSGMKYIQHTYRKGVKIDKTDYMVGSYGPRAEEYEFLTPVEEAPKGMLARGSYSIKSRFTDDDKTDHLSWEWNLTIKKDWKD
UniProt P14625, sequence (P14625 whole entry): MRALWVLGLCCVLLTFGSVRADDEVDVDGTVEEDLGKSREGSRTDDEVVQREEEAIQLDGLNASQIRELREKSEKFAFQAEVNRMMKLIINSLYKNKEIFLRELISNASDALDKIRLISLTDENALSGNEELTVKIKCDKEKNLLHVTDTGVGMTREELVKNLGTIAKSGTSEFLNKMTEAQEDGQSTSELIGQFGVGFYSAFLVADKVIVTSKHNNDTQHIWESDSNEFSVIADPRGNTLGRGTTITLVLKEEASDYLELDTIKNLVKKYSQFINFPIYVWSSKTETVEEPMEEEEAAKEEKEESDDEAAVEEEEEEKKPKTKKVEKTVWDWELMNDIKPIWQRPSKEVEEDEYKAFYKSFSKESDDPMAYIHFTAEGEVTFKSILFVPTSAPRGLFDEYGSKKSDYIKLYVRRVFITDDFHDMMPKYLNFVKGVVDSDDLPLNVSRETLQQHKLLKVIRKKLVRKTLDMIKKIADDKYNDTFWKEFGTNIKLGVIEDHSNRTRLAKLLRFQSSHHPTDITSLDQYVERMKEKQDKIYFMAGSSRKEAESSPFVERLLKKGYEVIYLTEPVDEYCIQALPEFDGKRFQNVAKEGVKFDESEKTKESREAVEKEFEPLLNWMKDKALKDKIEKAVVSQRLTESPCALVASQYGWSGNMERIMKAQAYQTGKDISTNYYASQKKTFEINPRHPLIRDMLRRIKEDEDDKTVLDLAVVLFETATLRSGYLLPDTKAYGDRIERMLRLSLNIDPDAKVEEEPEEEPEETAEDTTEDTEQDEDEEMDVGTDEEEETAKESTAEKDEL
UniProt Q86SF2, sequence (Q86SF2 whole entry): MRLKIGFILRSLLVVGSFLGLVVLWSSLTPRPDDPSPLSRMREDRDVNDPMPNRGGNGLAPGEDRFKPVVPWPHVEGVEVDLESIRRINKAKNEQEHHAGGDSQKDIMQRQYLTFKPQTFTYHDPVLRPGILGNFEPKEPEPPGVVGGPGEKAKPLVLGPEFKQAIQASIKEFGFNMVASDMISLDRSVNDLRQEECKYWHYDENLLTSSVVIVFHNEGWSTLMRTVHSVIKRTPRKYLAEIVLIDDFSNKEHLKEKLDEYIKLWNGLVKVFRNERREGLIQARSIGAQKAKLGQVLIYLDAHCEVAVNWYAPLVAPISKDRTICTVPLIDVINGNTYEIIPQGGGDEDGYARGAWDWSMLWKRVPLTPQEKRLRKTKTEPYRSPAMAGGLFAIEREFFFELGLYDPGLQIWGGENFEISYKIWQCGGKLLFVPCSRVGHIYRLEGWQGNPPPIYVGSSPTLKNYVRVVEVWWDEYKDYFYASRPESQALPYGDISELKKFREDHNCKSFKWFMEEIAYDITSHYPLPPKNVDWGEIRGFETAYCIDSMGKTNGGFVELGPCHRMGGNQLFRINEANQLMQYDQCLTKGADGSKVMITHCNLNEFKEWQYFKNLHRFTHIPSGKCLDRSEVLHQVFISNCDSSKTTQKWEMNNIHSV
UniProt P10646, sequence (P10646 whole entry): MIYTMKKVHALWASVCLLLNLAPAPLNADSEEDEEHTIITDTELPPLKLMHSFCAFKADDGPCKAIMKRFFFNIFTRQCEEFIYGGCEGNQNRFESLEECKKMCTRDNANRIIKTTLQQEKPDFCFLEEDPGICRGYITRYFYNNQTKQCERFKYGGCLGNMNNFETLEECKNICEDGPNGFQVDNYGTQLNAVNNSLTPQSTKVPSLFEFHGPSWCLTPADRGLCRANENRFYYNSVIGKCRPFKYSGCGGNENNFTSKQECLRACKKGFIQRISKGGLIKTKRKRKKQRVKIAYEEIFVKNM
UniProt P50991, sequence (P50991 whole entry): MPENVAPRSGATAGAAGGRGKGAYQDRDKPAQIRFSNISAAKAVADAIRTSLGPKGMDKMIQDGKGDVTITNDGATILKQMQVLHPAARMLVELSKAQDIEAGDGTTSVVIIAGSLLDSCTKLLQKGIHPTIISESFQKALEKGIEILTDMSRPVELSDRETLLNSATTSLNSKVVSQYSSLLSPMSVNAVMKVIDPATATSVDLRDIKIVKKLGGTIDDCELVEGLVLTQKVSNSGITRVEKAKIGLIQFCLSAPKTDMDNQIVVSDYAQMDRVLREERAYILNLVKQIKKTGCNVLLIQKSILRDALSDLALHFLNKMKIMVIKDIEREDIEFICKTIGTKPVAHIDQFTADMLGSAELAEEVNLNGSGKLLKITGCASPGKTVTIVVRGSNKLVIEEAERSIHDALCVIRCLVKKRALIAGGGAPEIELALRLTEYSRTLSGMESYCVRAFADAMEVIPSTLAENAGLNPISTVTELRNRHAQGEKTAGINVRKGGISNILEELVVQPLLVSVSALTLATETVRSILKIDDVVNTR

Compound in this assay: C#CCNC(=O)CCSSCCC(=O)NCCc1ccc(C=O)c(C=O)c1
Description: lysine labeling ratio R10:1 (500 µM / 50 µM probe), SILAC-ABPP in living cells; higher = lower intrinsic lysine reactivity toward the probe, active = 2 or less. Particulars: HeLa; probe concentrations 500 vs 50 µM. A digest of the protocol:
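With forward and reverse label swaps, light and heavy SILAC HeLa cells, alive and in PBS at room temperature, were exposed to either 500 µM or 50 µM of an alkyne-tagged lysine probe bearing a disulfide link. After mixing, lysates were clicked to biotin-azide, cut with trypsin, pulled down on neutravidin, freed with DTT, alkylated and analysed on a TIMS-TOF Pro by LC-MS/MS. The per-lysine value R is the median over forward and reverse replicates of the filtered median high-probe/low-probe MS1 peptide ratio. It is capped at 20.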
For the target “TMED9 (lysine site: K160) (UniProt Q9BVK6)”, the “lysine labeling ratio R10:1” value is 5.13 (inactive).

Take “TLN1 (lysine site: K138) (UniProt Q9Y490)”: the “lysine labeling ratio R10:1” value is 1.21 (active).

Take “HSP90B1 (lysine site: K547) (UniProt P14625)”: the “lysine labeling ratio R10:1” value is 3.04 (inactive).

Regarding “MCAM (lysine site: K182) (UniProt P43121)”, the “lysine labeling ratio R10:1” value is 3.4 (inactive).

As to “CELSR2 (lysine site: K1846) (UniProt Q9HCU4)”, the “lysine labeling ratio R10:1” value is 3.09 (inactive).

As for “TFPI (lysine site: K102) (UniProt P10646)”, the “lysine labeling ratio R10:1” value was 7.9 (inactive).

Take “CDV3 (lysine site: K15) (UniProt Q9UKY7)”: the “lysine labeling ratio R10:1” value is 2.4 (inactive).

As to “SRP14 (lysine site: K55) (UniProt P37108)”, the “lysine labeling ratio R10:1” value was 1.02 (active).

Consider “HSPD1 (lysine site: K250) (UniProt P10809)”, for which the “lysine labeling ratio R10:1” value is 2.65 (inactive).

In the case of “MYH9 (lysine site: K1862) (UniProt P35579)”, the “lysine labeling ratio R10:1” value was 2.81 (inactive).

In the case of “CCT4 (lysine site: K29) (UniProt P50991)”, the “lysine labeling ratio R10:1” value is 1.71 (active).

Turning to “ARHGDIA (lysine site: K52) (UniProt P52565)”, the “lysine labeling ratio R10:1” value is 1.66 (active).

Turning to “GALNT7 (lysine site: K624) (UniProt Q86SF2)”, the “lysine labeling ratio R10:1” value was 1.81 (active).

For “ILF3 (lysine site: K535) (UniProt Q12906)”, the “lysine labeling ratio R10:1” value is 0.982 (active).

Turning to UniProt Q15149 (lysine site: K1150), the “lysine labeling ratio R10:1” value is 3.29 (inactive).

Turning to CS (lysine site: K76) (UniProt O75390), the “lysine labeling ratio R10:1” value was 5.03 (inactive).

“ADAM15 (lysine site: K660) (UniProt Q13444)”: the “lysine labeling ratio R10:1” value is 4.34 (inactive).

With UniProt P08727 (lysine site: K398), the “lysine labeling ratio R10:1” value was 2.38 (inactive).

Turning to “CD99L2 (lysine site: K86) (UniProt Q8TCZ2)”, the “lysine labeling ratio R10:1” value was 3.94 (inactive).

Consider “LAMC1 (lysine site: K1584) (UniProt P11047)”, for which the “lysine labeling ratio R10:1” value was 3.72 (inactive).

For the target “STOML2 (lysine site: K254) (UniProt Q9UJZ1)”, the “lysine labeling ratio R10:1” value was 5.22 (inactive).

With “SAFB2 (lysine site: K829) (UniProt Q14151)”, the “lysine labeling ratio R10:1” value was 1.92 (active).

As to “PSME2 (lysine site: K15) (UniProt Q9UL46)”, the “lysine labeling ratio R10:1” value was 6.45 (inactive).
